Sampled rows, rich in hits. Any-hit rate of the full collection: about 21%.
Pf growth 96h: P. falciparum growth inhibition at 96 hours | P. falciparum luciferase reporter growth, 96 h | Potency, µM (highest dose often 28.7 µM), for inactives: top-dose activity change, negative = inhibition, hits mostly inhibitors | 320,000 tested, 6.9% active | AID 504834; also: potency is read from the fitted curve at half-maximal effect; % is scaled to controls: 0 for no effect and ±100 for the full control effect
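P. falciparum expressing integrated firefly luciferase, in erythrocytes at 2% hematocrit, 0.05% parasitemia, incubated with compounds 96 h at 37 C, 5% CO2. Growth inhibition read as loss of luminescence; two-generation exposure targets delayed-death apicoplast inhibitors.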
Shiga toxin inh: blocks Shiga toxin action in Vero cells; 290,000 tested, 9.2% active; inhibition, % at 38.7 µM; Vero cells, Shiga toxin protein synthesis inhibition reporter; in the data active = inhibition mostly above about 28%, no sharp cut-off; inactive = mostly below about 43%; also: 0% is about no effect
CHX counter: counter-screen hit for Shiga toxin inhibitors, cycloheximide. cell reporter, cycloheximide protein synthesis inhibition counterscreen. max response, %. 300,000 tested, 12% active; in the data active = max response mostly above about 13%, no sharp cut-off; inactive = mostly below about 14%; also: read at 38.3 µM for the half of the compounds with a filed dose; 0% is about no effect
Pf growth 48h: P. falciparum growth inhibition at 48 hours (one generation); AID 504832; Potency, µM (series often up to 28.7 µM), for inactives: top-dose activity change, negative = inhibition, hits mostly inhibitors; P. falciparum luciferase growth in erythrocytes, 48 h; 310,000 tested, 5.9% active; also: potency is read from the fitted curve at half-maximal effect; % is scaled to controls: 0 for no effect and ±100 for the full control effect
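A one-generation exposure of luciferase-tagged malaria parasites in RPMI 1640/Albumax erythrocyte culture, 37 C and 5% CO2. Inhibition is inferred from decreased luminescence after adding detection reagent.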
Starred values were filed as active, the others as inactive; i = inactive; u = inconclusive; x = not tested or not shown. Unless noted, calls follow the shape of the dose curve; as a rule, active = well fitted inhibition curve with a large enough effect; inconclusive = small, poorly fitted or top-dose-only effect, or another doubt; inactive = no such curve, though single readings can be large or run the other way.

SMILES	Pf growth 96h	Shiga toxin inh	CHX counter	Pf growth 48h
Cc1cc(C)nc(NS(=O)(=O)c2ccc(NC(=O)C3(c4ccc([N+](=O)[O-])cc4)CCCC3)cc2)n1	9.3µM*	-12	1	10%
Cn1c(-c2ccco2)n[nH]c1=S	0%	-7	-2	-1%
Cc1ccc(OCC(=O)Nc2ccc(S(=O)(=O)N3CCOCC3)cc2)c(Br)c1	u	-5	1	10µM*
N#Cc1ccc(COC(=O)c2cnc3ccccc3n2)cc1	44%	21	-4	42%
O=C(/C=C/c1c(Cl)nc2ccccn12)Nc1ccc(F)cc1	u	12	15*	u
COc1cc(NC(=O)C(C)Oc2ccccc2)c(OC)cc1NC(=O)c1ccccc1 (configuration not stated)	u	-10	-1	10µM*
O=C(c1ccccc1O)N1N=C(c2ccccc2)CC1(O)C(F)(F)F (configuration not stated)	u	1	0	9%
CC1(C)Cc2c(cnn2-c2ccccc2)C(NC(=O)C2(C(N)=O)CC2)C1 (configuration not stated)	-7%	12	-3	9.3µM*
Cc1ccc(Nc2n[nH]c(C)c2[N+](=O)[O-])cc1C	u	54	32*	285%
COC(=O)[C@@]12CCCN1[C@H](c1ccc(-c3ccc(OC)cc3)c(OC)c1)[C@H]1C(=O)N(C)C(=O)[C@H]12	u	x	x	8.3µM*
Cc1ccc(S(=O)(=O)N(C)c2ccc(OCC(=O)Nc3nc4c(ccc5ccccc54)s3)cc2)cc1	-28%	2	2	1%
Cc1nc2ccccc2c(=O)n1NC(=O)CCC(=O)O	-15%	-2	1	6%
CCC(O)c1nc2ccccc2n1CCc1ccccc1 (configuration not stated)	7%	-3	-4	u
COc1ccc(/C=C2/SC(=S)N(Cc3ccccc3)C2=O)cc1O	u	120*	13	8.3µM*
c1ccc2sc(NN=C3CCCCCC3)nc2c1	-23%	68	33*	-41%
O=c1c(-c2ccc(O)cc2)coc2cc(O)cc(O)c12	178%	112*	31*	121%
COC(=O)C/C=C/[C@@H](C)[C@@H](/C=N/OCC[C@@H]1C=C[C@H](OC(C)=O)[C@@H](COC(C)=O)O1)NS(=O)(=O)c1ccc(C)cc1	-15%	-15	-2	11%
Cc1ccc(Nc2cc(-n3cccn3)ncn2)c(C)c1	-26%	22	28*	x
O=C(Nc1ccc(-c2cn3ccsc3n2)cc1)C1CCCC1	14%	33	32*	48%
CCC(C(=O)OCc1csc(CC(=O)Nc2ccccc2C)n1)c1ccccc1 (configuration not stated)	u	x	x	12µM*
Cc1nnc(SCC(=O)Nc2nsc(-c3ccccc3)n2)s1	7.4µM*	30	15*	26%
O=C(NC1CCCc2ccccc21)C(Cc1ccccc1)NS(=O)(=O)c1cccs1 (configuration not stated)	u	-1	-3	-18%
COc1cc(OC)cc(C(=O)Nc2nc3ccc(S(C)(=O)=O)cc3s2)c1	118%	52*	17	105%
CCOC(=O)c1c(NC(=O)OC)sc(C(=O)N(C)C)c1C	-6%	-22	6	-8%
COc1ccc(/C=N/NC(=O)c2cc(-c3ccccc3OC)nc3ccccc23)cc1COC(C)=O	1.9µM*	-11	-2	12µM*
SMILES	Pf growth 96h	Shiga toxin inh	CHX counter	Pf growth 48h
COc1ccc(Cc2noc(CN(C)CC(O)c3ccccc3)n2)cc1OC (configuration not stated)	11%	12	1	-2%
CCc1nc2ccccc2n1Cc1ccc(OC)c(OC)c1	-3%	2	-7	u
Clc1c(CSc2nc3ccccc3o2)nc2sccn12	0%	152*	30*	72%
Cc1c(C(=O)N2CCOCC2)c(S(=O)(=O)Nc2cccc(C#N)c2)c(C)n1C	0%	-8	-3	17%
CN([C@@H](Cc1ccc(OS(=O)(=O)c2cccc3cnccc23)cc1)C(=O)N1CCN(c2ccccc2)CC1)S(=O)(=O)c1cccc2cnccc12	1µM*	-2	-1	0.93µM*
CCc1cc(C(=O)NNC(=O)CCl)sc1C	1.5µM*	-3	20	1µM*
COC1CCN(Cc2c(C(=O)N3CCN(C4CCCCC4)CC3)nc3ccccn23)CC1	-17%	-6	-4	9%
Brc1ccc(-c2nnc(Cc3ccccc3)o2)cc1	116%	81*	58*	139%
O=c1[nH]c(N/N=C/c2cc3c(cc2[N+](=O)[O-])OCO3)nc2ccccc12	u	-2	2	37%
CCC(C(=O)NCc1ccco1)N(C(=O)CNS(=O)(=O)c1ccc(C)cc1)c1ccccc1OC (configuration not stated)	21%	-20	-2	4.1µM*
COc1ccc(-c2cc(=O)c3c(O)cc(O[C@H]4OC(COC5OC(C)C(O)C(O)[C@H]5O)C(O)C(O)C4O)cc3o2)cc1O (some centres not stated)	u	x	x	-16%
Cc1nnc(CN(C)C(=O)c2cc(COc3ccc(C)c(C)c3)on2)o1	u	44	36*	11%
COc1ccc(Cl)cc1C(=O)NNC(=O)c1cccc([N+](=O)[O-])c1	48%	19	-4	27%
O=C(/C=C/c1ccc2c(c1)OCO2)Nc1nc(-c2ccc(F)cc2)cs1	u	-2	2	12%
CCOC(=O)C1=C(C)NC(C)=C(C(=O)OCC)C1c1ccccc1C=CC(=O)OC(C)(C)C	8.5µM*	x	x	13µM*
COc1cc2c(cc1OC)C(c1cccs1)N(C(=O)c1ccc(S(=O)(=O)N(C)C)cc1)CC2 (configuration not stated)	13µM*	-1	9	10µM*
Cc1onc(-c2ccccc2)c1C(=O)NCc1ccccc1F	3%	-5	-3	7%
COc1ccccc1NC(=O)c1ccc2nsnc2c1	-1%	107*	26*	174%
COc1ccccc1NC(=O)N1CCCC(C(=O)Nc2cccc(C)c2C)C1 (configuration not stated)	8.3µM*	11	9	0%
CCC(C(=O)NC1CCCCC1)N(Cc1cccs1)C(=O)CCC(=O)Nc1cc(C)on1 (configuration not stated)	5%	-4	-4	u
Cc1cc(NC(=O)C(C)SCC(=O)OCc2c(Cl)cccc2Cl)no1 (configuration not stated)	u	11	10	-18%
COC(=O)Nc1nc2ccc(C(=O)c3ccc(F)cc3)cc2[nH]1	x	8	11	x
C=C[C@@H](C)N(Cc1ccc(OC)cc1)S(=O)(=O)N(Cc1ccccc1)[C@H](C=C)C(C)C	u	x	x	3.3µM*
Cc1cccc(C)c1NC(=O)CSc1nc2[nH]c(=O)cc(O)c2s1	u	x	x	-28%
OCCN(Cc1nc(-c2ccc3c(c2)OCO3)no1)Cc1cccs1	25%	36*	17	47%
Cc1cc(C(=O)Nc2ccc(Cl)cc2)c(C)n1-c1ccccc1	-51%	7	6	u
CCCOc1ccc(C(=O)C(CN2CCCC2)c2ccccc2)cc1 (configuration not stated)	u	-5	6	10µM*
COc1cccc(NC(=O)c2cc(=O)c3ccccc3o2)c1	76%	47*	19*	66%
CC(C)(CNc1ccc(S(=O)(=O)C(F)(F)F)cc1[N+](=O)[O-])N1CCOCC1	u	31*	35*	u
